Test results taken from paper PMC4336329 (PLoS ONE, 2015).
Among all 310,000 compounds or so, about 14,000 (4.5%) showed an effect of 50% or more. Effects have a minus sign here. Shown is part of a subset that was picked to be rich in strong results.
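Also: peak tail current of the secondary pulse compared with the same well before compound.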

These compounds were tested against human ether-à-go-go-related gene (hERG) potassium channel (human, UniProt Q12809) (assay: primary screen, population patch clamp on CHO cells stably expressing hERG; higher = less effect of the substance).
human ether-à-go-go-related gene (hERG) potassium channel, sequence (Q12809 whole entry, looked up): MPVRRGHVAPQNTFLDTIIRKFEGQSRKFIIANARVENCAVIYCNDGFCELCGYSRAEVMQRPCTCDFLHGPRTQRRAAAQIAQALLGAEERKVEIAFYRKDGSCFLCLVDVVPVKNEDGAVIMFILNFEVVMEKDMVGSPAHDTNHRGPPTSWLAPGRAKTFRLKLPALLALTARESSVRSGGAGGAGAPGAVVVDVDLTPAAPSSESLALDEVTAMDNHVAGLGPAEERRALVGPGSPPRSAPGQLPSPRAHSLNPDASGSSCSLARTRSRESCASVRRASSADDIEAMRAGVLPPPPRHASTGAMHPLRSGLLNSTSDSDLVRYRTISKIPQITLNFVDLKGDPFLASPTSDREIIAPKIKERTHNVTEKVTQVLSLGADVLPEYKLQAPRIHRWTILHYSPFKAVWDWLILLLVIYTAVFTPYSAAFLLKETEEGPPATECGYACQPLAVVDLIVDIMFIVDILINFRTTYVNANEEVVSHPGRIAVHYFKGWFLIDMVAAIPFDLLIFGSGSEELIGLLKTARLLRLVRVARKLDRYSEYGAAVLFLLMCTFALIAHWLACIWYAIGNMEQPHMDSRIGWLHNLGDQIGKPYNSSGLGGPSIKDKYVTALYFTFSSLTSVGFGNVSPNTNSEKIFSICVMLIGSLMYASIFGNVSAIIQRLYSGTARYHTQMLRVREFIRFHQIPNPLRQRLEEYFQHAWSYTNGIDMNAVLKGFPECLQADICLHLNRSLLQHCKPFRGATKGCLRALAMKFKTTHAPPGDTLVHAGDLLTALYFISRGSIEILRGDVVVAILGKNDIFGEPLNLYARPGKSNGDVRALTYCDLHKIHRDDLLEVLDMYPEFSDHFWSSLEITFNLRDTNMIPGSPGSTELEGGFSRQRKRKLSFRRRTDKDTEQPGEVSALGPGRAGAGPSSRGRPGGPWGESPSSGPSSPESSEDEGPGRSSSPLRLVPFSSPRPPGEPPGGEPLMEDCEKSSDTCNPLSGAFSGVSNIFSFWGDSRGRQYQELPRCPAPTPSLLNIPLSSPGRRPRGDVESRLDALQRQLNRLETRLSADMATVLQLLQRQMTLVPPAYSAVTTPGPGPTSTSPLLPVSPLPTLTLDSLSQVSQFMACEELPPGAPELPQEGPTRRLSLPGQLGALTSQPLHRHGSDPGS
O=C(NCCO)Nc1ccc2nsnc2c1 was tested, and the “hERG current change (%, negative = inhibition) at 10uM” value was -5.93%. CCc1ccc(-n2c(=O)c3ccc(C(=O)NCCc4ccccc4)cc3n(CC(N)=O)c2=O)cc1 was tested, and the “hERG current change (%, negative = inhibition) at 10uM” value was 14.6%. In the case of O=C(Cc1ccc(F)cc1)N1CCN(c2ccc([N+](=O)[O-])cc2)CC1, the “hERG current change (%, negative = inhibition) at 10uM” value is reported as -69.5%. CCCC1Cc2c(sc(N)c2C#N)CO1 (stereo not drawn) was tested, and the “hERG current change (%, negative = inhibition) at 10uM” value was 2.5%. For Cc1ccc(N(C)S(=O)(=O)c2ccc(-c3ccc(=O)[nH]n3)s2)cc1C, the “hERG current change (%, negative = inhibition) at 10uM” value was 13.7%. With CN(CCO)c1cc(NCCCN2CCC(Cc3ccccc3)CC2)c2nonc2c1[N+](=O)[O-] the “hERG current change (%, negative = inhibition) at 10uM” value was -38%. CCc1ccc(C(=O)NNC(=O)c2ccc3c(=O)n4c(nc3c2)CCC4)cc1 was tested, and the “hERG current change (%, negative = inhibition) at 10uM” value was 5.5%. CCc1ccccc1NC(=O)C/C(C)=N/NC(=O)COc1ccccc1C was tested, and the “hERG current change (%, negative = inhibition) at 10uM” value was 9.02%. COc1ccc(S(=O)(=O)N2Cc3ccccc3CC2C(=O)N2CCOCC2)cc1 (stereo not drawn) was tested, and the “hERG current change (%, negative = inhibition) at 10uM” value was -59.2%. In the case of CCN(CC)S(=O)(=O)c1cccc(C(=O)NCC(=O)OCC(=O)NCc2ccccc2)c1, the “hERG current change (%, negative = inhibition) at 10uM” value is reported as -7.41%. With O=C(NCC1CC1)c1ccccc1Cl the “hERG current change (%, negative = inhibition) at 10uM” value was 11.6%. For COC(=O)CN=C1OC(=O)N2C(=O)C3=C4[C@@H](C[C@H]5C(=O)N(c6ccccc6)C(=O)[C@H]5[C@H]4[C@@]12Cc1ccccc1)[C@H]1C(=O)N(c2ccccc2)C(=O)[C@H]1[C@H]3C, the “hERG current change (%, negative = inhibition) at 10uM” value was 4.25%. For CCn1c(=O)c(C(=O)NCCCO)c(O)c2ccccc21, the “hERG current change (%, negative = inhibition) at 10uM” value was 10.1%. With COc1ccc(NC2C=CS(=O)(=O)C2)cc1 (stereo not drawn) the “hERG current change (%, negative = inhibition) at 10uM” value was 0.937%. COc1ccc(CCNC(=O)NCCc2c[nH]c3ccccc23)cc1OC was tested, and the “hERG current change (%, negative = inhibition) at 10uM” value was -3.31%. In the case of COc1ccc(Cl)cc1NC(=O)CN1CCC(n2nnc3ccccc32)CC1, the “hERG current change (%, negative = inhibition) at 10uM” value is reported as -10.4%. For Cc1ccc(NC(=S)N(CCN(C)C)Cc2cccs2)cc1, the “hERG current change (%, negative = inhibition) at 10uM” value was -19.3%. In the case of C#Cc1ccc(CN2CCC(C(=O)Nc3ccc(Oc4ccccc4)nc3)CC2)cc1, the “hERG current change (%, negative = inhibition) at 10uM” value is reported as -72.3%. In the case of O=c1c2ccccc2nnn1CSc1nnc(-c2cccs2)n1Cc1ccccc1, the “hERG current change (%, negative = inhibition) at 10uM” value is reported as -62.6%. With Cc1ccc(C)c(NC(=O)NNC(=O)c2ccc3ccccc3c2O)c1 the “hERG current change (%, negative = inhibition) at 10uM” value was 11.4%. With CC1(C)Cc2c(cnn2-c2cccc(F)c2)C(NC(=O)CSc2ccncc2)C1 (stereo not drawn) the “hERG current change (%, negative = inhibition) at 10uM” value was -56.5%. O=C(Nc1nccs1)C12CC3CC(C1)CC(C(=O)Nc1nccs1)(C3)C2 was tested, and the “hERG current change (%, negative = inhibition) at 10uM” value was -11.1%. COc1ccc(OC)c(S(=O)(=O)NC(N)=NCCc2ccccc2OC)c1 was tested, and the “hERG current change (%, negative = inhibition) at 10uM” value was 9.89%. COc1ccccc1NC(=O)C1CCCN(S(=O)(=O)c2ccc(-n3cnnn3)cc2)C1 (stereo not drawn) was tested, and the “hERG current change (%, negative = inhibition) at 10uM” value was -46.8%. For Cc1ccc2cc(C#N)c(N3CCCN(C(=O)c4cnccn4)CC3)nc2c1, the “hERG current change (%, negative = inhibition) at 10uM” value was -42.4%. Cc1cccc(OCC(O)CNC(=O)c2ccccc2C(=O)O)c1 (stereo not drawn) was tested, and the “hERG current change (%, negative = inhibition) at 10uM” value was -21.2%. For O=C(CSc1nccc(=O)[nH]1)Nc1cccc(S(=O)(=O)N2CCOCC2)c1, the “hERG current change (%, negative = inhibition) at 10uM” value was 4.22%.
